# In PubChem BioAssay (Tox21):
# Values without a mark were called inactive. Records with an inconclusive call do not appear. Where a call stands in place of a potency, no number is given. Active and inactive are the calls of the source. Calls follow the shape of the dose curve; as a rule, active = well fitted curve in the direction sought with a large enough effect in the repeat runs; inconclusive = weak or mixed curves; inactive = no such curve, though single readings can be large; an effect the other way counts as inactive or inconclusive.
# Tests used:
# [1] = Human pregnane X receptor (PXR) small molecule agonists, qHTS cell viability counter screen (AID 1346977); also: nearly all actives have a fitted effect of over 50% in size; also: potency is read from the fitted curve at half-maximal effect
# How it was run: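 Viability counter screen: CellTiter-Fluor signal in PXR-Luc HepG2 cells, 24hr compound exposure, 37C, 5% CO2.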
# [2] = Caspase-3/7 induction in HepG2 cells by small molecules, qHTS assay (AID 1346978); also: nearly all actives have a fitted effect of over 15% in size
# How it was run: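 Wild-type HepG2 cells (2,000/well) were settled 5 h at 37 C, 5% CO2, then exposed to compounds in DMSO for 17 h. Caspase-3/7 activity was read by luminescence 30 min after adding Caspase-Glo 3/7 reagent at room temperature.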
# [3] = Caspase-3/7 induction in CHO-K1 cells by small molecules, qHTS cell viability counter screen (AID 1346979); also: nearly all actives have a fitted effect of over 35% in size; also: potency is read from the fitted curve at half-maximal effect
# How it was run: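 Viability readout by fluorescence (CellTiter-Fluor) on wild-type CHO-K1 cells exposed for 16hr at 37C and 5% CO2 to compounds delivered in DMSO; reagent incubated 1hr before reading.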
# [4] = Caspase-3/7 induction in CHO-K1 cells by small molecules, qHTS assay (AID 1346980); also: nearly all actives have a fitted effect of over 15% in size
# How it was run: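 Wild-type cells were seeded at 1,500 per well and settled 5 hr at 37 C, 5% CO2, then exposed to DMSO-dissolved compounds for 17 hr. Caspase-Glo 3/7 reagent was added, and luminescence was read after 30min at room temperature.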
# [5] = Caspase-3/7 induction in HepG2 cells by small molecules, qHTS cell viability counter screen (AID 1346981); also: nearly all actives have a fitted effect of over 30% in size; also: potency is read from the fitted curve at half-maximal effect; as to activity change, negative = cytotoxicity: series mostly up to about 92 µM
# How it was run: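 Fluorescence read-out of live-cell protease activity (CellTiter-Fluor) after 1 hr with reagent. This was measured in the same wells as the caspase-3/7 luminescence, on HepG2 cells exposed to DMSO-dissolved compounds for 16 hr at 37 C.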
# [6] = biological target: Nuclear receptor subfamily 1 group I member 2 (Homo sapiens) (UniProt O75469); assay: Human pregnane X receptor (PXR) small molecule agonists, qHTS assay (AID 1346982); also: nearly all actives have a fitted effect of over 35% in size; also: potency is read from the fitted curve at half-maximal effect
# Nuclear receptor subfamily 1 group I member 2 (Homo sapiens), sequence (O75469 whole entry, looked up): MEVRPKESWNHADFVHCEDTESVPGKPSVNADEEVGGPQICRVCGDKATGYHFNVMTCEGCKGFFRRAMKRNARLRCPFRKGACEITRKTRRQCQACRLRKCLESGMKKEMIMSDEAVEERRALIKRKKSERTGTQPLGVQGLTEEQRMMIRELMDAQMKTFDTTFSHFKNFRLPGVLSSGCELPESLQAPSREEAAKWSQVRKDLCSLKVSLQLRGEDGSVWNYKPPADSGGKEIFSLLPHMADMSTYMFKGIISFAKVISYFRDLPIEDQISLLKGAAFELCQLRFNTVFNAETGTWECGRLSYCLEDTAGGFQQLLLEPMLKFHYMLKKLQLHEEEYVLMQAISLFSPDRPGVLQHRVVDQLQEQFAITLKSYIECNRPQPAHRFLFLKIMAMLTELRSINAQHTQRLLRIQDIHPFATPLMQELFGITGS
# How it was run: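 HepG2 PXR-Luc reporter line, 5% charcoal-stripped FBS; 5 hr pre-incubation, compound (DMSO) 24 hr at 37 C/5% CO2; ONE-Glo 30 min RT; luminescence read-out.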
smiles,measurement,setting,value
CCN(CC)c1ccc(C(=C2C=CC(=[N+](CC)CC)C=C2)c2cc(S(=O)(=O)O)ccc2S(=O)(=O)[O-])cc1,Potency,[1],15 µM (active)
same,Potency,[2],inactive
same,Potency,[3],26.6 µM (active)
same,Potency,[4],inactive
same,Potency,[5],23.7 µM (active)
same,Potency,[6],inactive
NC(N)=NCCC[C@H](N)C(=O)O,"activity change, negative = cytotoxicity",[1],6.78% [at 8.39 µM]
same,caspase activation,[2],0.0391% [at 8.39 µM]
same,"activity change, negative = cytotoxicity",[3],-0.503% [at 8.39 µM]
same,caspase-3/7 activation,[4],0.0695% [at 8.39 µM]
same,"activity change, negative = cytotoxicity",[5],-0.647% [at 8.39 µM]
same,activation,[6],-5.55% [at 8.39 µM]
O=C(O)c1ccccc1Cl,Potency,[1],inactive
same,Potency,[2],inactive
same,Potency,[3],inactive
same,Potency,[4],inactive
same,Potency,[5],inactive
same,Potency,[6],inactive
OC[C@H]1O[C@@H](OCCc2ccc(O)cc2)[C@H](O)[C@@H](O)[C@@H]1O,Potency,[1],inactive
same,Potency,[2],inactive
same,Potency,[3],inactive
same,Potency,[4],inactive
same,Potency,[5],inactive
same,Potency,[6],inactive
CC(C)CC(=O)C1C(=O)c2ccccc2C1=O,Potency,[1],inactive
same,Potency,[2],inactive
same,Potency,[3],61.1 µM (active)
same,Potency,[4],inactive
CC(=O)[O][Al],Potency,[1],inactive
same,Potency,[2],inactive
same,Potency,[3],inactive
same,Potency,[4],inactive
same,Potency,[5],inactive
COC(C)OC,Potency,[1],inactive
same,Potency,[2],inactive
same,Potency,[3],inactive
same,Potency,[4],inactive
same,Potency,[5],inactive
same,Potency,[6],inactive
CC(C)(C)OCC1CO1 (stereo unspecified),Potency,[1],inactive
same,Potency,[2],inactive
same,Potency,[3],inactive
same,Potency,[4],inactive
same,Potency,[5],inactive
same,Potency,[6],inactive
CN(C)CCN(Cc1ccsc1)c1ccccn1,Potency,[1],inactive
same,Potency,[2],inactive
same,Potency,[3],inactive
same,Potency,[4],inactive
same,Potency,[5],inactive
same,Potency,[6],inactive
CC1=CCCC(C)(C)C12CCC(C)O2 (stereo unspecified),Potency,[1],inactive
same,Potency,[2],inactive
same,Potency,[3],inactive
same,Potency,[4],inactive
same,Potency,[5],inactive
same,Potency,[6],54.5 µM (active)
C[C@@H]1C[C@H]2O[C@@]3(O[C@@H]2C(C)(C)O)[C@H](O)[C@@]2(C)[C@@H]4CC[C@H]5C(C)(C)[C@@H](O[C@@H]6OC[C@@H](O)[C@H](O)[C@H]6O)CC[C@@]56C[C@@]46CC[C@]2(C)[C@@H]13,Potency,[1],inactive
same,Potency,[2],inactive
same,Potency,[3],inactive
same,Potency,[4],inactive
same,Potency,[5],inactive
C/C=C/C=C/CO,Potency,[1],inactive
same,Potency,[2],inactive
same,Potency,[3],inactive
same,Potency,[4],inactive
same,Potency,[5],inactive
same,Potency,[6],inactive
CC[N+]1(CC)CCC(=C(c2ccccc2)c2ccccc2)C1C (stereo unspecified),Potency,[1],inactive
same,Potency,[2],inactive
same,Potency,[3],inactive
same,Potency,[4],inactive
same,Potency,[5],inactive
same,Potency,[6],inactive
CCCCC(=O)OCC(=O)[C@H]1[C@H](C)C[C@H]2[C@@H]3C[C@H](F)C4=CC(=O)C=C[C@]4(C)[C@@]3(F)[C@@H](O)C[C@@]21C,Potency,[1],inactive
same,Potency,[2],inactive
same,Potency,[3],inactive
same,Potency,[4],inactive
same,Potency,[5],inactive
same,Potency,[6],9.44 µM (active)
C/C(=C(\CCOP(=O)(O)O)SC(=O)c1ccccc1)N(C=O)Cc1cnc(C)nc1N,"activity change, negative = cytotoxicity",[1],10.5% [at 8.39 µM]
same,caspase activation,[2],0.0207% [at 8.39 µM]
same,"activity change, negative = cytotoxicity",[3],2.5% [at 8.39 µM]
same,caspase-3/7 activation,[4],-0.786% [at 8.39 µM]
same,"activity change, negative = cytotoxicity",[5],6.79% [at 8.39 µM]
CCCCC(CC)COC(=O)COc1ccc(Cl)cc1Cl (stereo unspecified),Potency,[1],inactive
same,Potency,[2],inactive
same,Potency,[3],inactive
same,Potency,[4],inactive
same,Potency,[5],inactive
same,Potency,[6],inactive
